High-throughput results deposited in PubChem by National Center for Advancing Translational Sciences (NCATS).
Pf growth 96h: Primary qHTS for delayed death inhibitors of the malarial parasite plastid, 96 hour incubation; P. falciparum luciferase reporter growth, 96 h; Potency, µM (top dose mostly 28.7 µM), actives largely listed as inhibitors; 6.9% of 320,000 active; AID 504834, 2011; active = well fitted inhibition curve with a large enough effect; inconclusive = small, poorly fitted or top-dose-only effect, or another doubt; inactive = no such curve, though single readings can be large or run the other way
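Erythrocytes infected with luciferase-expressing P. falciparum were dispensed at 2% hematocrit and 0.05% parasitemia (final), then incubated with compounds 96 hours at 37 C in 5% CO2. Luminescence after detection reagent addition reported growth.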
CHX counter: Cycloheximide Counterscreen for Small Molecule Inhibitors of Shiga Toxin | cell reporter, cycloheximide protein synthesis inhibition counterscreen | max response, % | 12% of 300,000 active; in the data active = max response mostly above about 13%, no sharp cut-off; inactive = mostly below about 14%; note: read at 38.3 µM for the half of the compounds with a filed dose
NS1 inh: qHTS Assay for Inhibitors of Influenza NS1 Protein Function. 0.4% of 270,000 active. Potency, µM (top dose mostly 46.1 µM); note: actives are rising curves; nearly all actives have a fitted effect of over 50% in size
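Recovery from NS1-induced slow growth read by OD600 in budding yeast switched to galactose assay medium (pH 6.0, -URA) at 1:100 dilution. Compound 23 nl per well; the matching strain lacking NS1 serves as control.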
Shiga toxin inh: A qHTS for Small Molecule Inhibitors of Shiga Toxin. inhibition, % at 38.7 µM. Vero cells, Shiga toxin protein synthesis inhibition reporter. 9.2% of 290,000 active; in the data active = inhibition mostly above about 28%, no sharp cut-off; inactive = mostly below about 43%
Pf growth 48h: Primary qHTS for delayed death inhibitors of the malarial parasite plastid, 48 hour incubation; Potency, µM (titrated, usually from 28.7 µM), most hits filed as inhibitors; P. falciparum luciferase growth in erythrocytes, 48 h; 5.9% of 310,000 active; active = well fitted inhibition curve with a large enough effect; inconclusive = small, poorly fitted or top-dose-only effect, or another doubt; inactive = no such curve, though single readings can be large or run the other way
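Parasite viability was followed by luminescence of a genomically integrated firefly luciferase. Cultures held 0.1% parasitemia at 2% hematocrit (final), incubated under 5% CO2 at 37 C.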
SARS PLP yeast: qHTS of Yeast-based Assay for SARS-CoV PLP. S. cerevisiae expressing SARS-CoV PLpro, growth rescue. Potency, µM (titrated, usually from 32.9 µM), usual class: activators. 0.19% of 330,000 active; note: nearly all actives have a fitted effect of over 55% in size
A number is an active result; ! = not active in a repeat. In the library only some 21% were active in any assay of this set; here they are far more common. Unless noted, calls come from the whole dose curve.

For CC1CN(Cc2c(O)ccc3c(=O)c(-c4ccccc4)coc23)CC(C)O1 (stereo not drawn) the results were Pf growth 96h inactive, CHX counter inactive, NS1 inh inactive, Shiga toxin inh inactive, Pf growth 48h inactive and SARS PLP yeast inactive.
Screening COc1cc(/C=N/NC(=O)/C(=C/c2ccccc2)CCO)ccc1O returned Pf growth 96h inactive, CHX counter inactive, NS1 inh inactive, Shiga toxin inh inactive, Pf growth 48h inconclusive and SARS PLP yeast inactive.
Screening Cc1[nH]n(C(N)=S)c(=O)c1N=Nc1cc(-c2ccc(Br)cc2)[nH]n1 returned Pf growth 96h inactive, CHX counter 34.6, Shiga toxin inh inactive, Pf growth 48h inactive and SARS PLP yeast inactive.
Cc1ccc(S(=O)(=O)N(CC2CO2)c2cc(Cl)ccc2Cl)cc1 (stereo not drawn) was read as Pf growth 96h inactive, CHX counter inactive, NS1 inh inactive, Shiga toxin inh inactive, Pf growth 48h inactive and SARS PLP yeast inactive.
For c1ccc(-c2nnnc3ccccc23)cc1 the results were Pf growth 96h inactive, CHX counter inactive, NS1 inh inactive, Shiga toxin inh inactive, Pf growth 48h inactive and SARS PLP yeast inactive.
For COC(=O)c1c(-c2ccccc2Cl)noc1/C=C/N(C)C the results were Pf growth 96h inactive, CHX counter inactive, Shiga toxin inh inactive, Pf growth 48h inactive and SARS PLP yeast inactive.
CC(C)(C)n1cc(C(=O)c2ccc3ccccc3c2O)cn1 was read as Pf growth 96h inactive, CHX counter inactive, Shiga toxin inh 46.4, Pf growth 48h inactive and SARS PLP yeast inactive.
`CC(=O)c1ccc(OC(=O)c2ccc(-n3nc(C)cc3C)cc2)cc1` gave Pf growth 96h inactive, CHX counter inactive, NS1 inh inactive, Shiga toxin inh inactive, Pf growth 48h inactive and SARS PLP yeast inactive.
Screening COc1ccc(NC(=O)COc2ccc(C)cc2)c([N+](=O)[O-])c1 returned Pf growth 96h inactive, CHX counter 44.0, Shiga toxin inh 86.3, Pf growth 48h inactive and SARS PLP yeast inactive.
COc1ccc(O)c(CN2CCC(n3nccc3NC(=O)CCOc3ccccc3)CC2)c1 was read as Pf growth 96h inconclusive, CHX counter inactive, NS1 inh inactive, Shiga toxin inh inactive, Pf growth 48h 13.1µM and SARS PLP yeast inactive.
Cc1ccc(CS(=O)(=O)c2ncc(Cl)c(C(=O)Nc3nnc(C(C)C)s3)n2)cc1 was read as Pf growth 96h inconclusive, CHX counter 52, NS1 inh inactive, Shiga toxin inh 75, Pf growth 48h inactive and SARS PLP yeast inactive.
For CCOC(=O)c1ccccc1NC(=O)Cc1sc(-c2cccnc2)nc1-c1ccc(C)cc1 the results were Pf growth 96h 2.62µM, CHX counter inactive, NS1 inh inactive, Shiga toxin inh inactive, Pf growth 48h 4.15µM and SARS PLP yeast inactive.
`CCOc1ccc(C)cc1-n1nc2ccccc2n1` gave Pf growth 96h inconclusive, CHX counter 20.1, NS1 inh inactive, Shiga toxin inh inactive, Pf growth 48h inactive and SARS PLP yeast inactive.
CCOC(=O)c1cc(C(=O)OCC)cc(-n2cc(O)c(C(=O)OCC)n2)c1 was read as Pf growth 96h inconclusive, CHX counter inactive, NS1 inh inactive, Shiga toxin inh inactive, Pf growth 48h inactive and SARS PLP yeast inactive.
For CCCn1c(/C=C/c2ccccc2)nc2ccccc21 the results were Pf growth 96h inactive, CHX counter 26, NS1 inh inactive, Shiga toxin inh 106, Pf growth 48h inactive and SARS PLP yeast inactive.
`COc1ccc(-c2cc(C(=O)Nc3cccc(Cl)c3)no2)cc1` gave Pf growth 96h inactive, CHX counter 42, NS1 inh inactive, Shiga toxin inh 85, Pf growth 48h inactive and SARS PLP yeast inactive.
CC(C)c1ccc(-c2cc(C(=O)NN3CCN(C)CC3)c3ccccc3n2)cc1 was read as Pf growth 96h inconclusive, CHX counter 35, NS1 inh inactive, Shiga toxin inh 82, Pf growth 48h inconclusive and SARS PLP yeast inactive.
`Cc1nc(SCc2nc3c(C)cccc3[nH]2)c2oc3ccccc3c2n1` gave SARS PLP yeast inactive.
`CCOC(=O)c1sc(NC(=O)c2ccc(Br)o2)cc1C` gave Pf growth 96h inconclusive, CHX counter 47, NS1 inh inactive, Shiga toxin inh 124, Pf growth 48h inactive and SARS PLP yeast inactive.
CSc1ccc(CNc2ccccn2)cc1 was read as Pf growth 96h inactive, CHX counter 38, NS1 inh inactive, Shiga toxin inh 117, Pf growth 48h inactive and SARS PLP yeast inactive.
Screening CSc1ccc(CNC(=O)C2Cc3cc(S(=O)(=O)N4CCCC4)ccc3N2C(C)=O)cc1 (stereo not drawn) returned Pf growth 96h inactive, CHX counter inactive, NS1 inh inactive, Shiga toxin inh inactive, Pf growth 48h inactive and SARS PLP yeast inactive.
`CC1Nc2nc(NC(=O)C(C)(C)C)[nH]c(=O)c2N(C)C1C` (stereo not drawn) gave Pf growth 96h inactive, CHX counter inactive, NS1 inh inactive, Shiga toxin inh inactive, Pf growth 48h inactive and SARS PLP yeast inactive.
For Cc1ccc(Cl)cc1N(C(=O)c1csnn1)C(C(=O)NC1CCCC1)c1ccco1 (stereo not drawn) the results were Pf growth 96h inactive, CHX counter inactive, NS1 inh inactive, Shiga toxin inh inactive, Pf growth 48h inactive and SARS PLP yeast inactive.
Screening N/C(=N\OC(=O)CCCCCN1C(=O)c2ccccc2C1=O)c1ccccc1 returned Pf growth 96h inactive, CHX counter 37, NS1 inh inactive, Shiga toxin inh 71, Pf growth 48h inactive and SARS PLP yeast inactive.
Screening Oc1ccc2ccccc2c1CN(Cc1c(O)ccc2ccccc12)C1CCCCC1 returned NS1 inh inactive.
O=C(C1CCN(C2CCN(C/C(Cl)=C/c3ccccc3)CC2)CC1)N1CCOCC1 was read as Pf growth 96h 10µM, CHX counter inactive, NS1 inh inactive, Shiga toxin inh inactive, Pf growth 48h inactive and SARS PLP yeast inactive.
For O=C(N/N=C/c1cc(Cl)cc([N+](=O)[O-])c1O)c1ccc2c(c1)OCO2 the results were Pf growth 96h inactive, CHX counter inactive, NS1 inh inactive, Shiga toxin inh inactive, Pf growth 48h inconclusive and SARS PLP yeast inactive.
O=C(NC(=S)Nc1cnc2ccccc2c1)c1ccccc1 was read as Pf growth 96h inactive, CHX counter 47, NS1 inh inactive, Shiga toxin inh 63, Pf growth 48h inactive and SARS PLP yeast inactive.
O=C(Nc1ccc(-c2csc(Nc3cccc(C(F)(F)F)c3)n2)cc1)c1ccccc1 was read as Pf growth 96h inconclusive, CHX counter inactive, NS1 inh inactive, Shiga toxin inh inactive, Pf growth 48h inconclusive and SARS PLP yeast inactive.
For COCCn1c(=O)[nH]c2cc(C(=O)NCc3ccccc3)ccc2c1=O the results were Pf growth 96h 1.47µM, CHX counter inactive, NS1 inh inactive, Shiga toxin inh inactive and SARS PLP yeast inactive.
`COc1cc(-c2noc(C)c2C(=O)NCCc2c[nH]c3ccccc23)cc(OC)c1OC` gave Pf growth 96h 14.7µM, CHX counter inactive, NS1 inh inactive, Shiga toxin inh inactive, Pf growth 48h inconclusive and SARS PLP yeast inactive.
`CN1CCC(=O)N(CCSc2ccc(Br)cc2)CC1` gave Pf growth 96h inactive, CHX counter 20.8!, NS1 inh inactive, Shiga toxin inh 49.7!, Pf growth 48h inactive and SARS PLP yeast inactive.
